The text below walks through data of PubChem BioAssay.

Structures are written as SMILES. Calls of active or inactive are those of the source.

Assay [1] relates to Plasmodium falciparum Sir2 (PF13_0152, Sir2A). Briefly: Plasmodium falciparum Sir2A binding compounds – biochemical, small-molecule microarray, 635 nm fluorescence, primary screen (AID 1098).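 Further: score merges spot fluorescence intensity with its signal-to-noise ratio.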 The following applies: fluorescence 635 nm, higher = more signal.
Assay [2] can be described thus: probe aDKK1 binding to arrayed compounds – biochemical, biotinylated probe, 635/667 nm fluorescence, primary screen (AID 1099).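 Further: score merges 667nm spot fluorescence with signal to noise across triplicate slides.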 Conditions: small-molecule microarray, higher = more signal.
The nature of assay [3]: probe aCHRDL2 binding to arrayed compounds – biochemical, biotinylated probe, 635/667 nm fluorescence, primary screen (AID 1100). The following applies: small-molecule microarray, higher = more signal.
Assay [4] can be described thus: change in splice reporter luminescence, either direction, cell-based, HEK293, spliceosome inhibition project, primary screen (AID 1101).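 Further: HEK293 cells carrying a splicing-competent luciferase reporter gene; test concentration not given here.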 Conditions: HEK293 splicing luciferase reporter, 24 h, higher = more signal, called active from +8 up or from −8 down. Background: Reporter assays use an easily measured gene product as a stand-in for the process of interest.
Assay [5] concerns the target Fibroblast growth factor 10 (Homo sapiens) (UniProt O15520). The experiment in a line: compounds binding fibroblast growth factor 10 – biochemical, small-molecule microarray, 635 nm fluorescence, primary screen (AID 1102). Conditions: FGF10 binding, fluorescence 635 nm, higher = more signal.
In assay [6] the test system is glycogen synthase kinase-3 (GSK3A per assay name; protocol says GSK3B). The experiment in a line: compounds binding glycogen synthase kinase-3 – biochemical, small-molecule microarray, 635 nm fluorescence, GSK3A, primary screen (AID 1103). Further: the record names both GSK3A and GSK3B. Conditions: fluorescence 635 nm, higher = more signal.
The target in assay [7] is Epidermal growth factor receptor (Homo sapiens) (UniProt P00533). Briefly: compounds binding epidermal growth factor receptor – biochemical, small-molecule microarray, 635 nm fluorescence, primary screen (AID 1104).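 Further: score merges 667 nm emission intensity with spot signal to noise over triplicate slides.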 Conditions: EGFR binding, higher = more signal.
Epidermal growth factor receptor (Homo sapiens), sequence (P00533 whole entry, looked up): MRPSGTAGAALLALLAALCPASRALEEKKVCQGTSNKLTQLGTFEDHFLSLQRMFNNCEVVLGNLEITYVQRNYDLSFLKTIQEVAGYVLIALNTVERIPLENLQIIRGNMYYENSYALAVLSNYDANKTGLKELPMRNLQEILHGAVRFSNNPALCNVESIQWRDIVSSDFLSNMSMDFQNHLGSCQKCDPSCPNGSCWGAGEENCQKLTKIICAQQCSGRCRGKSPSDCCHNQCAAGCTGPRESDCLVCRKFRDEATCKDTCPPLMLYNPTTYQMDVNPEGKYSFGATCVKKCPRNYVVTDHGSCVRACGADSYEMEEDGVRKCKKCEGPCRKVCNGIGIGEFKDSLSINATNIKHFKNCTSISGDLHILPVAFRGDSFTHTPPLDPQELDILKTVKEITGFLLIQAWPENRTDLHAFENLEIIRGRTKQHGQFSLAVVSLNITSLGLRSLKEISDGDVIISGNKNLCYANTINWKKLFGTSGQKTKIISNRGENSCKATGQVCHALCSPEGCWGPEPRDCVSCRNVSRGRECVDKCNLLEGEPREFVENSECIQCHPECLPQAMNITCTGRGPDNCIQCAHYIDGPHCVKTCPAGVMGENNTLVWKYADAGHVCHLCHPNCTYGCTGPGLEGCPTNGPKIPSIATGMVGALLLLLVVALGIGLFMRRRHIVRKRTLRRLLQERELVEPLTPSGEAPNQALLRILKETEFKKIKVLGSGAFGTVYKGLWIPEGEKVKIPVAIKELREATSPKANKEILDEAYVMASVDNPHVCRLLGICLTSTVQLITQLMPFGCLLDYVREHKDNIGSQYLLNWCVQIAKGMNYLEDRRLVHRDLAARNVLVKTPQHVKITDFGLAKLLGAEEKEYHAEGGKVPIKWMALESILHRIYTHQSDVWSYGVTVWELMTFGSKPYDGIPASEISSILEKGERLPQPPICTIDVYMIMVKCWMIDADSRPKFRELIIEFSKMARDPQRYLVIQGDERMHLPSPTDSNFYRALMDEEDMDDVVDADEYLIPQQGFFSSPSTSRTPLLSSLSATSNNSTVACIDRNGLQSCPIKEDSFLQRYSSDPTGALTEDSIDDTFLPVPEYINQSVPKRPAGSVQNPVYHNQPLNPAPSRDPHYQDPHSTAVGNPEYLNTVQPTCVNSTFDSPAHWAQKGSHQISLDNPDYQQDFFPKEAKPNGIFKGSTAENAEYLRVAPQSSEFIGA
The target in assay [8] is Follistatin-related protein 3 (Homo sapiens) (UniProt O95633). The experiment in a line: compounds binding follistatin-related protein 3 – biochemical, small-molecule microarray, 635 nm fluorescence, primary screen (AID 1105).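 Further: score merges emission near 667 nm and signal to noise per printed spot across three slides.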 Conditions: FSTL3 binding, higher = more signal.
Follistatin-related protein 3 (Homo sapiens), sequence (O95633 whole entry, looked up): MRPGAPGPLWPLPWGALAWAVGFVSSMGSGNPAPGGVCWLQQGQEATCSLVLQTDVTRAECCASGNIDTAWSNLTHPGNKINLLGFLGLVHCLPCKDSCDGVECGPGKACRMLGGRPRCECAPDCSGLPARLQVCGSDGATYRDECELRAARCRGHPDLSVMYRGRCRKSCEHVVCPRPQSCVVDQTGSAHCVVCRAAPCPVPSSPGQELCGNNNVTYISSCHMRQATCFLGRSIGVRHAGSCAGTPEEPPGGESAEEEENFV
Assay [9] addresses Dickkopf-related protein 1 (Homo sapiens) (UniProt O94907). The experiment in a line: small molecules binding DKK1 protein – biochemical, small-molecule microarray, 635 nm fluorescence scan, primary screen (AID 1106).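 Further: score merges emission near 667 nm with signal to noise over three replicate slides.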 Conditions: higher = more signal.
Assay [10] has as its system Inhibin beta A chain (activin A). Briefly: small molecules binding activin A – biochemical, small-molecule microarray, 635 nm fluorescence scan, primary screen (AID 1107).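 Further: mouse activin A protein probed at 4.33 µg/mL on printed slides; score merges bound-protein fluorescence near 667 nm with spot signal-to-noise.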 The following applies: INHBA, higher = more signal.
Assay [11] deals with Human papillomavirus type 1a protein E7 (residues 44-93). Briefly: small molecules binding HPV E7 44-93 – biochemical, small-molecule microarray, residues 44-93, 635 nm fluorescence, primary screen (AID 1108).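 Further: E7 fragment applied at 1 µg/mL in TBST for 1 h at 4 C; score combines spot fluorescence with its signal to noise ratio.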 Conditions: fluorescence 635 nm, higher = more signal.
Assay [12] is described as follows: hepatitis C replication reporter changes, two-sided – Huh7 cells, luciferase reporter, HCV replication inhibitor project, primary screen (AID 1109).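 Further: huh7 hepatoma cells harbouring a luciferase neomycin HCV replicon reporter; luciferase luminescence as measure of HCV replicon replication; test concentration not given here.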 Conditions: Huh7 HCV replicon luciferase reporter, 48 h; higher = more signal.
The target in assay [13] is Left-right determination factor 2 (Homo sapiens) (UniProt O00292). The experiment in a line: small molecules binding LEFTY2 protein – biochemical, small-molecule microarray, 635 nm fluorescence scan, primary screen (AID 1110). Conditions: higher = more signal.
Left-right determination factor 2 (Homo sapiens), sequence (O00292 whole entry, looked up): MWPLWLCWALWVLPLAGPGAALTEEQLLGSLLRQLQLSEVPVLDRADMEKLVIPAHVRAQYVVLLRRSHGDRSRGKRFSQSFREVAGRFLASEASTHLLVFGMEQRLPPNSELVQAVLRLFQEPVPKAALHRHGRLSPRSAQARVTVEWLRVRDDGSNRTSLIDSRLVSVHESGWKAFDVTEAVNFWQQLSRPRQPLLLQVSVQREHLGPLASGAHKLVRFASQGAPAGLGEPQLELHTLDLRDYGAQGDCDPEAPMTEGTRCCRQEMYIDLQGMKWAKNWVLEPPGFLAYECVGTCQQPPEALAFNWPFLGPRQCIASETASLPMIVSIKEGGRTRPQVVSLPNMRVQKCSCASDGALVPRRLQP
In assay [14] the target is Calmodulin-1 (Homo sapiens) (UniProt P0DP23). Briefly: small molecules binding calmodulin-1 with EGTA – biochemical, small-molecule microarray, Cy5-labelled CALM1, profiling panel (AID 1111).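 Further: labelled calmodulin applied in Tris saline Tween buffer holding calcium plus EGTA and DTT.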 The following applies: Cy5-CALM1 binding fluorescence, higher = more signal.
For assay [15] the target is unchanged. Briefly: small molecules binding Ca-loaded calmodulin-1 – biochemical, small-molecule microarray, Cy5-labelled CALM1, plus calcium, artefact control for SMM control-protein annotation, profiling panel (AID 1112).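 Further: score merges spot fluorescence with signal to noise from triplicate slides.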 Conditions: Cy5-CALM1 binding fluorescence, higher = more signal.
The nature of assay [16]: probe aWnt5a binding to arrayed compounds – biochemical, biotinylated probe, 635/667 nm fluorescence, primary screen (AID 1113).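 Further: score merges 667 nm fluorescence intensity with signal-to-noise per printed feature.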 The following applies: small-molecule microarray, higher = more signal.
The nature of assay [17]: probe aShh binding to arrayed compounds – biochemical, biotinylated probe, 635/667 nm fluorescence, primary screen (AID 1114).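 Further: probe is biotin-labelled aShh protein from a stem cell growth factor screen; measures binding of labelled protein to compounds printed on the slide; score merges feature fluorescence at 667 nm with signal-to-noise.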 Conditions: small-molecule microarray, higher = more signal.
Assay [18] in a line: probe aNog binding to arrayed compounds – biochemical, biotinylated probe, 635/667 nm fluorescence, primary screen (AID 1115).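 Further: probe is biotinylated aNog protein used at 0.15 µg/mL for 1 h at 4 C; z-score combines 667 nm fluorescence of each spot with its signal to noise.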 Conditions: small-molecule microarray, higher = more signal.
The target of assay [19] is Torsin-1A-interacting protein 1 (Homo sapiens) (UniProt Q5JTV8). Briefly: compound microarray binding of lysate hLAP1 – cell lysate, small-molecule microarray, COS7 lysate, 635/667 nm fluorescence, primary screen (AID 1116). The following applies: 635 nm fluorescence, higher = more signal.
Torsin-1A-interacting protein 1 (Homo sapiens), sequence (Q5JTV8 whole entry, looked up): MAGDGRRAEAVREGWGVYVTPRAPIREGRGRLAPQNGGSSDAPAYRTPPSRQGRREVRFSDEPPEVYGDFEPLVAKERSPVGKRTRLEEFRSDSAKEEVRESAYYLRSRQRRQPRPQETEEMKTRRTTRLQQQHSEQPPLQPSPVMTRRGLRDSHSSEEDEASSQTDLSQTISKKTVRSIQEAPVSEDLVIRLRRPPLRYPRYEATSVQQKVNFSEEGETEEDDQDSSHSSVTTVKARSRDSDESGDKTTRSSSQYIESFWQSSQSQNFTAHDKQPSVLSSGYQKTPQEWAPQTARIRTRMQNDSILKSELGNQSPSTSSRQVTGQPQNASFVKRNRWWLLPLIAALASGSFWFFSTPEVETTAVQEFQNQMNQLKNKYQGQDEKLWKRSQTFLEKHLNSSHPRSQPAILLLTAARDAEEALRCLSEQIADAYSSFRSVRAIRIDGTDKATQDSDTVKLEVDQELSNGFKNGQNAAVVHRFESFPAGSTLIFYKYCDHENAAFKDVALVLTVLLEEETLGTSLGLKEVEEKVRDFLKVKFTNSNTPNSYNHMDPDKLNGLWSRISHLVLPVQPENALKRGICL
The target in assay [20] is Alpha-bungarotoxin (Bungarus multicinctus) (UniProt P60615). Briefly: compounds binding labelled alpha-BTX control protein – biochemical, small-molecule microarray, Alexa647 label, 635/667 nm fluorescence, artefact control for SMM control protein annotation, profiling panel (AID 1117). The following applies: alpha-BTX-A647 binding fluorescence, higher = more signal.
Alpha-bungarotoxin (Bungarus multicinctus), sequence (P60615 whole entry, looked up): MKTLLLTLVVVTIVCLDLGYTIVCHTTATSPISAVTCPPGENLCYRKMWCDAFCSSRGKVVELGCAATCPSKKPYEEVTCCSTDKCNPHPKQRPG

Fibroblast growth factor 10 (Homo sapiens), sequence (O15520 whole entry, looked up): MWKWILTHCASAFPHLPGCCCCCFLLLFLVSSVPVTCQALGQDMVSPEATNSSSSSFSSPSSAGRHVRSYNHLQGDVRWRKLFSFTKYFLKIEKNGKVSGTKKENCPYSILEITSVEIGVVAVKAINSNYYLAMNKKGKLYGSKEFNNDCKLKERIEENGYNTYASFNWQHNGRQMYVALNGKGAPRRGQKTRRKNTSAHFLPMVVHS
Dickkopf-related protein 1 (Homo sapiens), sequence (O94907 whole entry, looked up): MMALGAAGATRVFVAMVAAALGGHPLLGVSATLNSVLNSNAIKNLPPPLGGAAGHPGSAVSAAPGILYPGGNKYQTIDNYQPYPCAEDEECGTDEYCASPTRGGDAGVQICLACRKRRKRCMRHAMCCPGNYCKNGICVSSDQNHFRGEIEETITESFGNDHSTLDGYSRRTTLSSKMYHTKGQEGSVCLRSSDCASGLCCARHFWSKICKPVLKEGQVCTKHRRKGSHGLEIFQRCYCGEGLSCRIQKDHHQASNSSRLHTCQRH

Consider `C=C(COC)/C(=C/C[C@H](OC(C)=O)c1cccc(OCCO)c1)c1cnc2ccccc2c1`, for which the composite z-score was 1.38 in assay [1]; -0.0559 in assay [2]; 0.0794 in assay [3]; 1.51 in assay [5]; 0.965 in [6]; 0.771 in [7]. Further, the composite z-score is 1.58 in [8]; 0.83 in assay [9]; 1.75 in assay [10]; 1.4 in [11]; 0.536 in assay [13]; -0.0062 in assay [14]. Also, the composite z-score is -0.892 in [15]; -0.0512 in [16]; -0.147 in [17]; 0.353 in assay [18]; 0.416 in assay [19]; 2.04 in [20]. Besides, the z-score in [4] was 0.344 (inactive); in [12], -1.7.
`C[C@@H]1ON(c2ccc(I)cc2)[C@H](c2ccc(OC(=O)OC(C)(C)C)cc2)[C@H]1C(=O)N1C(=O)OC[C@H]1Cc1ccccc1`: the composite z-score was 0.718 in assay [1]; -0.14 in assay [2]; -0.345 in [3]; 0.367 in assay [5]; 1.07 in [6]; 0.458 in assay [7]. Besides, the composite z-score in assay [8] is 0.872; in assay [9] it was 0.567; in assay [10], 0.0676; in [11], 1.15; in [13] it was 0.628; in [14], 0.501. In addition, the composite z-score in assay [15] is -0.502; in assay [16], -0.241; in [17], -0.0431; in [18], -0.321; in assay [19], 0.362; in assay [20] it was 0.943. Further, the z-score is -1.78 (inactive) in [4] and -1.12 in [12].
In the case of `[N-]=[N+]=Nc1ccccc1C[C@@]1(C(=O)O)N=C(c2ccc(OCCCO)cc2)O[C@@H]1c1ccccc1N=[N+]=[N-]`, the composite z-score was 1.46 in [1]; 1.16 in assay [2]; 1.32 in assay [3]; 0.285 in assay [5]; 1.11 in assay [6]; -0.383 in assay [7]. In addition, the composite z-score in assay [8] was 0.626; in assay [9], -0.435; in [10] it was 1.29; in assay [11] it was 1.26; in assay [13], 0.0656; in [14] it was 2.45. Besides, the composite z-score in [15] was 1.12; in [16] it was -0.034; in [17] it was 0.108; in assay [18], 1.27; in assay [19] it was 1.79; in [20] it was 1.32. Moreover, the z-score is -0.469 (inactive) in assay [4] and -1.26 in assay [12].
Regarding `CCOC(=O)C1=CCC(c2ccco2)N(S(=O)(=O)c2ccc(C)cc2)C1` (stereo not given), the composite z-score in assay [1] is 1.04; in assay [2] it was 0.363; in assay [3], -0.0042; in assay [5] it was 1.12; in assay [6], 1.3; in [7], 0.422. Moreover, the composite z-score worked out at 1.22 in assay [8]; 0.49 in [9]; 1.35 in [10]; 1.36 in assay [11]; 0.297 in [13]; 0.921 in assay [14]. The composite z-score was 0.0331 in assay [15]; 0.0279 in [16]; 0.0048 in assay [17]; -0.423 in [18]; 0.761 in assay [19]; 0.818 in assay [20]. The z-score was 0.0407 (inactive) in assay [4] and -2.3 in [12].
Regarding `COc1ccc([Si](C)(C)[C@H]2[C@H](CC(=O)N3CCC[C@H]3CO)O[C@@]3(C(=O)N(Cc4ccc(N5CCC5=O)cc4)c4ccccc43)[C@@H]2C)cc1`, the composite z-score in assay [1] was 1.49; in assay [2], -0.248; in [3], -0.567; in assay [5], 1.34; in assay [6], 1.29; in assay [7] it was 0.838. Also, the composite z-score in assay [8] was 1.41; in assay [9] it was 0.774; in assay [10] it was -0.525; in assay [11], 1.13; in assay [13], 0.794; in assay [14], 0.865. For the same molecule, the composite z-score in [15] was 0.0623; in [16], -0.0735; in assay [17] it was -0.0709; in [18], -0.484; in [19], 1.53; in assay [20], 1.79. In addition, the z-score was -0.805 (inactive) in [4] and -1.88 in [12].
`O=C1C[C@@](C(=O)NCC(F)(F)F)(c2ccc([N+](=O)[O-])cc2)[C@@H](c2ccc(CO)cc2)N1CC12CC3CC(CC(C3)C1)C2`: the composite z-score was found to be 1.4 in assay [1]; 1.09 in assay [2]; 0.957 in assay [3]; 1.44 in assay [5]; 1.07 in [6]; 1.13 in assay [7]. The composite z-score in assay [8] amounted to 1.03; in assay [9] it was 0.927; in [10] it was 0.469; in assay [11] it was 0.913; in [13], 0.309; in assay [14], 0.835. Besides, the composite z-score in assay [15] came out at 0.569; in assay [16] it was 0.0044; in [17] it was 0.315; in assay [18] it was 0.542; in assay [19] it was 1.31; in [20], 0.987. In addition, the z-score in assay [4] was -2.11 (inactive); in assay [12], -3.33.
As to `Cc1cccc([C@H]2C[C@H]3C(Br)=C[C@@H]2C(=O)[C@]32CO2)c1`, the composite z-score in [1] is -0.256; in [2], -0.423; in assay [3] it was -0.0607; in assay [5], -0.711; in [6] it was -0.869; in [7] it was -0.0431. In addition, the composite z-score in assay [8] is -0.412; in assay [9], 0.404; in assay [10] it was 1.37; in assay [11] it was -0.97; in [13] it was 0.174; in [14], -0.206. Besides, the composite z-score in [15] is -0.41; in assay [16], -0.18; in assay [17] it was -0.341; in assay [18], -0.0784; in [19], -0.188; in [20], 0.106. The z-score in assay [4] was -0.517 (inactive); in [12], -2.5.
`NCCCCCNC(=O)[C@H]1C[C@H]2C(=O)N[C@@H](Cc3ccccc3)C(=O)N2[C@H]1c1ccc(O)cc1`: the composite z-score was 1.16 in assay [1]; 1.42 in assay [2]; 0.937 in [3]; -0.0576 in assay [5]; 0.431 in [6]; -0.381 in assay [7]. For the same molecule, the composite z-score in assay [8] worked out at 0.275; in [9], 0.224; in assay [10], 1.39; in assay [11] it was 1.05; in assay [13], 0.202; in [14] it was 2.24. Besides, the composite z-score in assay [15] was determined as 1.14; in assay [16], 0.183; in assay [17] it was 0.596; in [18], 0.859; in assay [19], 0.456; in assay [20], 0.949. The z-score is 0.195 (inactive) in [4] and 0.0505 in [12].
